The whole screen tested about 71,000 compounds, of which about 310 (0.44%) were called active. Not shown: some 5% with an inconclusive outcome. For the sample, actives were picked, then their nearest neighbours and some compounds at random. Values without a mark were called inactive. Calls come from the whole dose curve; as a rule, active = well fitted curve in either direction with a large enough effect; inconclusive = small, poorly fitted or top-dose-only effect, or another doubt; inactive = flat fitted curve, though single readings scatter.
What follows are compounds tested on Hsp90 C-terminal peptide / TPR2A (Hop) interaction, human (assay: qHTS Assay for Disrupters of an Hsp90 Co-Chaperone Interaction). Conditions: AlphaScreen TPR2A-His6 binding biotin-Hsp90 C-terminal peptide; series mostly up to 57 µM; activity change, negative = inhibition: at the top concentration.
Excerpt: NIH Chemical Genomics Center [NCGC]
NIH Molecular Libraries Screening Centers Network [MLSCN]
Hsp90 (heat shock protein 90) is the essential molecular chaperone and it accounts for 1-2% of all cytosolic proteins and is critical for the activity of diverse cellular proteins that are involved in a variety of cellular processes, including development, cell cycle, and steroid hormone signaling. Its client proteins include signaling kinases such as IGF1R, Akt, v-Src, Raf-1; regulators of cell survival such as Bcr-Abl; and transcription factors such as mutated p53, estrogen and progesterone receptors. Hsp90 has emerged as an important target for cancer treatment due to its essential role in maintaining transformation and regulating the function of oncogenic signaling proteins.
The in vivo function of Hsp90 is regulated by the binding and hydrolysis of ATP at its N-terminal. Geldanamycin binds to ATP site and inhibit Hsp90 function. Geldanamycin and its analogues are under clinical trials in cancer patients.
This domain contains the binding site for tetratricopeptide repeat (TPR) domains on HOP (Hsp Organizing Protein). TPR is a structural motif used by a significant number of cochaperones by which the in vivo function of Hsp90 is regulated. TPR2A on HOP binds specifically to MEEVD motif of the C-terminal of Hsp90.
A homogeneous AlphaScreen is developed to assess the interaction between TPR2A and MEEVD motif of the C-terminal of Hsp90 by using the isolated TPR2A domain and a synthesized 20mer Hsp90 C terminal peptide. AlphaScreen is two bead-based proximity-dependent chemical energy transfer luminescent assay platform. TPR2A-His-6 and biotinylated Hsp90 C terminal peptide will bring streptavidin donor beads and nickel chelate acceptor beads to a proximity range (less than 200 nm), and subsequently lead a chemical luminescent reaction upon exciting donor beads with 680 nm laser. Inhibition of TPR2A and MEEVD motif interaction by small molecules could attenuate or abolish this chemical luminescent reaction.
Counter screening: Biotinylated-His-6 (PerkinElmer) can be utilized as a counter screen, as it serves as a linker to bring streptavidin beads and nickel chelate beads together. The counter screen can exclude alpha screen platform false positives due to small molecules being metal chelators, biotin analogues and imidazole analogues, or due to interfering with oxygen release from donor beads. Such an assay should be utilized to qualify any activity observed in this screen.
NCGC Assay Protocol Summary:
The assay was performed on 1536-well white plate (untreated solid bottom). Liquids were dispensed by 1536-well plate washer (Kalypsys, San Diego, CA). Plates were read on EnVision (PerkinElmer, Boston, MA).TPR2A-His6 was produced using a bacteria expression system and purified using a well developed method (Ghosh et al., 2000). Hsp90 C terminal 20-mer peptide with or without an N-terminal biotin group are synthesized using automated solid phase synthesis by the Yale Keck facility. The composition of assay buffer was (in mM) 25 HEPES, 100 KCl, 2 MgCl2 and 2 DTT; 0.1% BSA and 0.01% Tween-20. TPR2A-His6 binding to biotin-Hsp90 will bring streptavidin donor beads and nickel chelate acceptor beads (PerkinElmer) together and can be measured by Alpha reading by EnVision (PerkinElmer). Free Hsp90 blocks biotin-Hsp90 binding to TPR2 and serves as a positive control in the current asssay.
The assay was performed at room temperature. All compounds were screened as titrations from […] to 46 uM final concentration. The assay was performed in 1536-well format plates (untreated white solid bottom, Corning Inc.) as follows:
Sequence,Parameter,Value,Description
1,Reagent,3 uL TPR2A-His6,Final concentration was 5nM
2,Compound,23 nL,Final titration was from 0.7 nM to 46 uM
3,Time,15 minutes,Room temperature
4,Reagent,1 uL biotin-Hsp90,With and without free Hsp90. Final concentration was 10 nM for biotin-Hsp90 and 10uM for free Hsp90.
5,Time,1 hour,Room temperature
[…]
% is set by controls: 0 for no effect and ±100 for the full control effect; potency is the fitted concentration of half-maximal effect.

SMILES	activity change, negative = inhibition	Potency
CCOC(=O)c1c(NC(=O)CSc2nnc(CN3CCOCC3)n2C)sc2c1CCCC2	-2.12%	
CC(C)c1cc(CN(C)C)c(O)c(C(C)(C)C)c1	1.81% [at 11 µM]	
COc1ccc(NC(=O)N2CC3(CCN(C(=O)c4cccn4C)CC3)C2)cc1	-8.94%	
COC(=O)c1c(-c2ccc(C)cc2)csc1N	-5.56%	
CN1CCN(c2cc(=O)n(-c3ccc(Cl)cc3)c(=O)[nH]2)CC1	0.293%	
CC(=O)CCS(=O)(=O)c1ccc(C)c(C)c1	-3.12%	
c1ccc2c(c1)-c1ccccc1C2N1CC2CCC(CC2)C1	2.37% [at 11 µM]	
O/N=C1\CC2(Cc3nonc31)OCCO2	-2.81%	
CN(C)c1ccc(-c2nc(NCCN3CCOCC3)c3ccccc3n2)cc1	-7.7%	
COc1ccc(C[C@H](N)C(=O)N[C@@H]2[C@H](O)[C@H](n3cnc4c(N(C)C)ncnc43)O[C@@H]2CO)cc1	-4.16% [at 26 µM]	
Cc1cccc(CNc2cc(-c3ccccc3Cl)ncn2)c1	6.04%	
ON=C1/C(=N\O)CC2(C/C1=N/O)OCCO2		12.6 µM (active)
COc1ccccc1CNc1ncncc1-c1cccc(NS(C)(=O)=O)c1	5.26%	
CC(C)CC1(C(=O)NCc2ccccn2)C=CCN1C(=O)c1ccccc1 (centres undefined)	-3.81%	
Cc1ccc(S(=O)(=O)C(C#N)c2nc3ccccc3nc2N2CCCC2)cc1C (centres undefined)	-13.2%	
NS(=O)(=O)c1ccc(NS(=O)(=O)/C=C/c2ccccc2)cc1	0.079%	
O=c1c(CCc2ccccc2)nc2cncnc2n1C1CC1	-2.81%	
Cc1cc(C)c2nc(N3CCCC3)c(C#N)cc2c1	3.01%	
Cc1ccc(Br)cc1	1.28%	
O=C(O)CCCCC(=O)O	-1.35%	
NCC(=O)[C@@H](O)[C@H](O)[C@H](O)CO	-1.57% [at 11 µM]	
COc1ccc(C(=O)N2CCC[C@@]3(CCN(C(=O)NC(C)C)C3)C2)cc1	-3.02%	
S=c1[nH]nc(SCc2ccccc2Cl)c2[nH]cnc12	-1.97% [at 11 µM]	
CCOC(=O)C(CCOc1cccc(CC)c1)C(=O)OCC		25.1 µM [activator] (active)
O=C(NCC12CC3CC(C1)CC(CNC(=O)N1CCCC1)(C3)C2)N1CCCC1	-1.73%	

SMILES	activity change, negative = inhibition	Potency
COc1ccc(C(=O)N2CCC3(CC2)CCN(c2ccccn2)CC3)cc1	2.71%	
Nc1ccccc1N	0.745%	
O=C(CC(NS(=O)(=O)c1ccc(Cl)cc1)c1ccco1)NC1CCCC1 (centres undefined)	-9.73%	
CC1(C)S[C@@H]2[C@@H](NC(=O)[C@@H](N)c3ccccc3)C(=O)N2[C@H]1C(=O)O	-8.43%	
OCCCNCc1ccccn1	-9.89% [at 11 µM]	
CCCCC[C@H](O)CCCC(=O)O	-7.89%	
O=C(O)c1cccc(S(=O)(=O)NCCO)c1	-3.23% [at 11 µM]	
Cn1cc(-c2nc3cncnc3n(-c3ccccc3)c2=O)c2ccccc21	12.7%	
CSc1ccc(S(=O)(=O)Nc2cccc(F)c2)cc1	-0.401%	
COc1ccccc1CCn1c(=O)c(-c2cn(C)c3ccccc23)nc2cncnc21		0.631 µM [activator] (active)
COc1ccccc1CNc1ccnc(-c2c(C)noc2C)n1	3.49%	
CCCn1c(=O)c2[nH]c(-c3ccc(OCC(=O)NCCN)cc3)nc2n(CCC)c1=O	-19.8%	
C[C@@H]1O[C@@H](O[C@@H]2[C@@H](O)[C@H](OCCc3ccc(O)c(O)c3)O[C@H](CO[C@@H]3O[C@H](CO)[C@@H](O)[C@H](O)[C@H]3O)[C@H]2OC(=O)/C=C/c2ccc(O)c(O)c2)[C@H](O)[C@H](O)[C@H]1O	-0.838%	
O=c1[nH]c(=O)n([C@H]2C[C@H](O)[C@H](CO)O2)cc1Br	-2.56%	
COC(=O)C1(C)C=CCN1C(=O)c1ccccc1 (centres undefined)	-3.13%	
CC(C)NC(=O)N1CCCC2(CCN(C(=O)c3cccn3C)CC2)C1	-1.72%	
N[C@H](C(=O)O)c1ccc(C(=O)O)c(O)c1	-1.81%	
Clc1ccc(Cc2nnc(-c3cccs3)o2)cc1	12.2%	
CCCn1c(-c2ccc(F)cc2)nc2c(NC3CCN(Cc4ccccc4)C3)nc(C)nc21 (centres undefined)	-16.3%	
COCCn1c(=O)c(CCc2ccccc2)nc2cnc(N3CCNCC3)nc21	-2.61%	
C=CC(=C)CCC=C(C)C	-2.65%	
O=S(=O)(c1ccccc1)N1CCC2(CC1)CN(Cc1nccs1)C2	-4.1%	
CCOC(=O)c1nc(N)sc1C(=O)OCC	0.817%	
Cc1noc(C)c1-c1cc(NCc2cccnc2)ncn1	-0.41%	
O=C(O)C1CCCN1S(=O)(=O)c1ccc2c(c1)CCC2 (centres undefined)	0.639%	

SMILES	activity change, negative = inhibition	Potency
COc1ccc(-n2c(=O)c(-c3cn(C)c4ccccc34)nc3cnc(OC)nc32)cc1	-7%	
COCCNc1ccnc(-c2cccc(NS(C)(=O)=O)c2)n1	-3.91%	
NC1(C(=O)OCc2ccccc2)CCCC1	-2.78% [at 11 µM]	
CC/C=C/C/C=C/C/C=C/CCCCCCCC(=O)OCC	1.86%	
CCOc1ccc(C(=O)N(Cc2ccc(N(C)C)cc2)C2CCS(=O)(=O)C2)cc1 (centres undefined)	-13%	
O=c1c(-c2ccc(F)cc2)nc2cncnc2n1-c1ccccc1	-0.766%	
COC(=O)[C@@]1(Cc2ccccc2)[C@H]2c3cc(C(=O)N(C)C)n(CCSCCO)c3C[C@H]2CN1C(=O)c1ccccc1	inactive	
O=C(Nc1cccc(F)c1)N1CCC2(CC1)CCN(S(=O)(=O)c1ccccc1)CC2	1.21%	
c1ccc2c(Nc3ccncc3)nc(-c3ccoc3)nc2c1	-15.2%	
CC(C)Cn1c(CN(Cc2ccccc2)Cc2ccccc2)nc2c1c(=O)n(C)c(=O)n2C	2.13%	
COc1cc([C@H]2c3cc4c(cc3[C@@H](O[C@@H]3O[C@H]5CO[C@@H](C)O[C@]5(O)C[C@H]3O)[C@@H]3COC(=O)[C@H]23)OCO4)cc(OC)c1O	-4.89%	
COc1ccc(Cl)cc1NC(=O)C1CC(=O)N(c2ccc(F)cc2)C1 (centres undefined)	-6.06%	
C(=C\c1ccccc1)/CSc1nnc(-c2cccnc2)n1Cc1ccco1	-3.91%	
CCOC(=O)CSc1nnc(CNc2ccc(F)cc2)o1	-0.588%	
Cc1nc2cnc(Oc3cccc(Cl)c3)nc2n(C2CC2)c1=O	-1.71%	
Cc1ccccc1N1CCN(S(=O)(=O)C[C@@]23CC[C@H](C[C@H]2NC(=O)[C@@H](N)CCS(C)(=O)=O)C3(C)C)CC1	-8.53%	
O=C(Cl)c1ccc([N+](=O)[O-])cc1	0.785%	
COC(=O)[C@@]1(Cc2ccc(OC)cc2)[C@H]2c3cc(C(=O)N4CCCC4)n(Cc4ccc(OC(F)(F)F)cc4)c3C[C@H]2CN1C(=O)c1ccccc1	-21%	
C#CCN1CC(C)/C(=N/O)CC1C (centres undefined)	0.89%	
O=C(Nc1cccc(F)c1)N1CC2(CCN(C(=O)c3csnn3)CC2)C1	1.12%	
Cc1ccc(S(=O)(=O)Nc2ccccc2CNc2c(C)n(C)n(-c3ccccc3)c2=O)cc1	-1.54%	
O=C(c1ccncc1)N1CCC2(CCN(Cc3cc(C(F)(F)F)cc(C(F)(F)F)c3)CC2)CC1	-0.985%	
Cc1ccc(CNC(=O)C2CC(=O)N(C3CCCCCCC3)C2)cc1 (centres undefined)	0.056%	
COC(=O)c1c(NC(=O)CSc2nc3c(c(=O)n(C)c(=O)n3C)n2C(C)C)sc(C)c1C	-2.6%	
Cn1c(=O)c(-c2ccccc2)nc2cnc(N3CCNCC3)nc21	-1.54%	

SMILES	activity change, negative = inhibition	Potency
CN(C)CCCn1c2ccccc2c2cnccc21	-5.16% [at 11 µM]	
Brc1cc(Br)c(Oc2cc(Br)c(Br)cc2Br)cc1Br	12.2%	
COc1ccc(CN2C(=O)CN=C2Nc2ccc(C)cc2C)cc1	-1.44%	
N#Cc1cccc(-c2nc3cnc(N4CCNCC4)nc3n(C3CC3)c2=O)c1	-4.38%	
CC1(CCC(=O)OC2CCCCC2)OCCO1	-2.62% [at 11 µM]	
CO[C@@H]1/C=C\O[C@]2(C)Oc3c(C)c(O)c4c(O)c(c(CN(C)C)c(O)c4c3C2=O)NC(=O)/C(C)=C\C=C[C@@H](C)[C@@H](O)[C@H](C)[C@@H](O)[C@H](C)[C@H](OC(C)=O)[C@@H]1C	-3.79% [at 11 µM]	
COCCNc1cc(-c2c(C)noc2C)ncn1	-2.68%	
CN1CCc2[nH]nc(-c3n[nH]c4c3CN(C)CC4)c2C1	-1.93% [at 11 µM]	
Oc1ccccc1CNCc1ccccc1O	-2.03% [at 11 µM]	
CN1CCN(S(=O)(=O)c2ccc3[nH]cc(C(=O)O)c(=O)c3c2)CC1	-0.632%	
C[C@@H]1C[C@H]2[C@@H]3C[C@H](F)C4=CC(=O)C=C[C@@]4(C)[C@]3(F)[C@H](O)C[C@]2(C)[C@@]1(O)C(=O)CO	-3.15% [at 26 µM]	
CCCCC/C=C/C=C/C=O	0.076%	
O=C(O)[C@@H]1[C@@H](C(=O)O)[C@]23C[C@@]2(C(=O)O)[C@]2(C(=O)O)CCC3=C3CCCC312	0.013% [at 11 µM]	
COc1cc(C2C(C#N)=C(N)Oc3n[nH]c(-c4ccccn4)c32)cc(OC)c1OC (centres undefined)		25.1 µM (active)
CN(CCCNC(=O)CN1C(=O)CC(C)(C)S(=O)(=O)c2ccccc21)C1CCCCC1	-2.54%	
O=C(COc1ncnc2ccccc12)NC(=O)NCc1ccccc1	2.77%	
C[C@H](CCC(=O)O)[C@H]1CC[C@@H]2[C@H]3CC[C@H]4C[C@H](O)CC[C@@]4(C)[C@@H]3CC[C@@]21C	-0.844% [at 11 µM]	
Cc1nc2cnc(N3CCNCC3)nc2n(CCc2ccccc2)c1=O	-7.4%	
CCCS(=O)(=O)N1CCC(C(=O)NCCCN(C)Cc2ccccc2)CC1	2.07%	
CN1CCN(c2ncc3nc(-c4ccc(Cl)cc4)c(=O)n(-c4ccccc4)c3n2)CC1	-0.003%	
C[C@]1(O)CC[C@H]2[C@H]3CC=C4N5CCN=C5CC[C@@]4(C)[C@H]3CC[C@@]21C	-4.96% [at 11 µM]	
CCC(C)(NC(=O)c1ccccn1)C(=O)NC1CCCCC1 (centres undefined)	-3.12%	
COc1ccc(OC)c(CN2C(=O)CCC2(C)C(=O)NC2CCCCCC2)c1 (centres undefined)	-12.8%	
CN1CCN(S(=O)(=O)c2ccc(NC(=O)C3CCCO3)cc2)CC1 (centres undefined)	-2.48%	
